This is an account of results in PubChem BioAssay (Tox21).

Several values for one entry are separate records, joined by “and”; a condition that tells them apart may be missing. Equal values may be shown once. Records with an inconclusive call do not appear. Some structures have more than one record in an assay (separate samples or runs), and their calls can disagree. Activity calls are given as the source filed them. Unless noted, calls come from the whole dose curve.

Assay [1] is described as follows: qHTS assay to identify small molecule antagonists of the sonic hedgehog signaling (Shh) pathway (AID 1259369). Note: nearly all actives have a fitted effect of over 45% in size. Note: potency is the fitted concentration of half-maximal effect. To be noted: NIH/3T3 Gli1-Luc reporter, Shh antagonist, luminescence 24 h; series mostly up to 92.4 µM. Summed up:
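Gli1 transcriptional reporter (firefly Luc) in NIH/3T3 background, conditioned-medium activated. 24hr exposure, luminescence endpoint.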
(In qHTS, concentration-response curves come from the screen itself.)

Assay [2] deals with Estrogen receptor beta (Homo sapiens) (UniProt Q92731). Kind of assay: qHTS assay to identify small molecule antagonists of the estrogen receptor beta (ER-beta) signaling pathway (AID 1259378; active = well fitted inhibition curve with a large enough effect in the signal ratio in the repeat runs, not every such curve was filed as active; the % refers to the signal ratio; note: potency is the fitted concentration of half-maximal effect). To be noted: ER-beta-UAS-bla HEK293T, beta-lactamase FRET ratio, 16 h; series mostly up to 92.4 µM. Put shortly:
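ER-beta-UAS-bla HEK293T cells in 2% charcoal-stripped FBS medium treated with compound plus 1nM final 17-beta-estradiol for 16 hr at 37C. Beta-lactamase reporter read by FRET substrate fluorescence after 2 hours at room temperature.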

Assay [3] can be described thus: qHTS assay to identify small molecule agonists of the androgen receptor (AR) signaling pathway in the presence of an antagonist - cell viability counter screen (AID 1259379; active = well fitted curve in the direction sought with a large enough effect in the repeat runs; an effect the other way counts as inactive or inconclusive; note: nearly all actives have a fitted effect of over 25% in size; note: potency is the fitted concentration of half-maximal effect). To be noted: MDA-kb2 viability, CellTiter-Fluor, 16 h; series mostly up to 92.4 µM. Put shortly: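 Counter screen for cell viability run in parallel with the AR agonist-mode luciferase assay. MDA-kb2 cells were co-treated with nilutamide (3.0uM final) and compounds, then incubated 16 hr at 37C, and CellTiter-Fluor fluorescence was measured.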

Assay [4] is described as follows: qHTS assay to identify small molecule agonists of the estrogen receptor beta (ER-beta) signaling pathway - cell viability counter screen (AID 1259380; active = well fitted curve in the direction sought with a large enough effect in the repeat runs; an effect the other way counts as inactive or inconclusive; note: nearly all actives have a fitted effect of over 30% in size; note: potency is the fitted concentration of half-maximal effect). To be noted: ER-beta-bla HEK293T viability, CellTiter-Glo luminescence, 16 h; series mostly up to 92.4 µM. Summed up: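 In this qHTS counter screen, HEK293T cells carrying an ER-beta/UAS beta-lactamase reporter, grown in 2% charcoal-stripped FBS, received compound for 16 hr; ATP-based CellTiter-Glo luminescence was then read after 30 min at room temperature.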

For assay [5], the target named is Androgen receptor (Homo sapiens) (UniProt P10275). Kind of assay: qHTS assay to identify small molecule agonists of the androgen receptor (AR) signaling pathway in the presence of an antagonist (AID 1259381). Note: nearly all actives have a fitted effect of over 15% in size. To be noted: MDA-kb2 MMTV-luciferase, AR agonist + nilutamide, 16 h; series mostly up to 92.4 µM. Summed up:
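AR antagonist background: nilutamide 3.0uM final. Cell line: MDA-kb2, MMTV-driven luciferase, responsive to both AR and GR. Exposure 16hr, 37C, no CO2; ONE-Glo luminescence.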

The nature of assay [6]: qHTS assay to identify small molecule antagonists of the estrogen receptor beta (ER-beta) signaling pathway - cell viability counter screen (AID 1259382; active = well fitted curve in the direction sought with a large enough effect in the repeat runs; an effect the other way counts as inactive or inconclusive; note: nearly all actives have a fitted effect of over 55% in size; note: potency is the fitted concentration of half-maximal effect). To be noted: ER-beta-UAS-bla HEK293T viability, CellTiter-Glo luminescence, 16 h; series mostly up to 92.4 µM. Put shortly:
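HEK293T ER-beta-UAS-bla, 2% charcoal-stripped FBS; compounds + 1nM E2 16 hr 37C; CellTiter-Glo luminescence, 30 min RT.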

In assay [7] the target is Estrogen receptor (Homo sapiens) (UniProt P03372). Kind of assay: qHTS assay to identify small molecule agonists of the estrogen receptor alpha (ER-alpha) signaling pathway in the presence of an antagonist (AID 1259383). Note: top concentration of the series differs between compounds; nearly all actives have a fitted effect of over 15% in size. To be noted: VM7Luc4E2 cells, ERE-luciferase, +ICI-182,780, 22 h; series mostly up to 92.4 µM. Summed up: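 ER-alpha agonism measured under antagonist challenge: 10.0nM ICI-182,780 (final) plus compound, 15 concentrations, 22hr, VM7Luc4E2 ERE-luciferase cells. Read by luminescence.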

Assay [8] can be described thus: qHTS assay to identify small molecule agonists or antagonists of the thyroid stimulating hormone receptor (TSHR) signaling pathway - wild type cell line counter screen (AID 1259384). To be noted: HEK293 wild type, cAMP HTRF counter-screen; series mostly up to 92.4 µM. Summed up: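 Wild-type Hek293 cells, 800/well, 18 h at 37C, then compound with Ro20-1724 for 30 min RT. cAMP by HTRF (cAMP-d2/anti-cAMP cryptate), 1 h RT, fluorescence read. 15 concentrations, triplicates.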

Assay [9] addresses Thyrotropin receptor (Homo sapiens) (UniProt P16473). Kind of assay: qHTS assay to identify small molecule antagonists of the thyroid stimulating hormone receptor (TSHR) signaling pathway (AID 1259385). Note: nearly all actives have a fitted effect of over 20% in size. Note: potency is the fitted concentration of half-maximal effect. To be noted: TSHR-HEK293 cAMP HTRF, TSH-stimulated antagonist mode; series mostly up to 92.4 µM. Put shortly:
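TSHR-HEK293 cells (800/well) plated 18 h, then compounds with Ro20-1724 and TSH at 1.5 ng/mL final, 30 min at room temperature. cAMP quantified by HTRF (cAMP-d2/anti-cAMP-cryptate, 1 h); 15 concentrations in triplicate.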

Assay [10] addresses Estrogen receptor beta (Homo sapiens) (UniProt Q92731). Kind of assay: qHTS assay to identify small molecule agonists of the estrogen receptor beta (ER-beta) signaling pathway (AID 1259377; active = well fitted activation curve with a large enough effect in the signal ratio in the repeat runs, not every such curve was filed as active; the % refers to the signal ratio). To be noted: ER-beta-UAS-bla HEK293T, beta-lactamase FRET ratio, 16 h; series mostly up to 92.4 µM. Put shortly:
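Agonist mode cell assay in GripTite HEK293T cells expressing an ER-beta fusion that drives beta-lactamase from an Upstream Activator Sequence; 16 hr compound exposure at 37C, then 2 h LiveBLAzer B/G FRET substrate at room temperature, fluorescence read-out.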
% is set by controls: 0 for no effect and ±100 for the full control effect.

Chain of Thyrotropin receptor (Homo sapiens) (P16473 whole entry, looked up): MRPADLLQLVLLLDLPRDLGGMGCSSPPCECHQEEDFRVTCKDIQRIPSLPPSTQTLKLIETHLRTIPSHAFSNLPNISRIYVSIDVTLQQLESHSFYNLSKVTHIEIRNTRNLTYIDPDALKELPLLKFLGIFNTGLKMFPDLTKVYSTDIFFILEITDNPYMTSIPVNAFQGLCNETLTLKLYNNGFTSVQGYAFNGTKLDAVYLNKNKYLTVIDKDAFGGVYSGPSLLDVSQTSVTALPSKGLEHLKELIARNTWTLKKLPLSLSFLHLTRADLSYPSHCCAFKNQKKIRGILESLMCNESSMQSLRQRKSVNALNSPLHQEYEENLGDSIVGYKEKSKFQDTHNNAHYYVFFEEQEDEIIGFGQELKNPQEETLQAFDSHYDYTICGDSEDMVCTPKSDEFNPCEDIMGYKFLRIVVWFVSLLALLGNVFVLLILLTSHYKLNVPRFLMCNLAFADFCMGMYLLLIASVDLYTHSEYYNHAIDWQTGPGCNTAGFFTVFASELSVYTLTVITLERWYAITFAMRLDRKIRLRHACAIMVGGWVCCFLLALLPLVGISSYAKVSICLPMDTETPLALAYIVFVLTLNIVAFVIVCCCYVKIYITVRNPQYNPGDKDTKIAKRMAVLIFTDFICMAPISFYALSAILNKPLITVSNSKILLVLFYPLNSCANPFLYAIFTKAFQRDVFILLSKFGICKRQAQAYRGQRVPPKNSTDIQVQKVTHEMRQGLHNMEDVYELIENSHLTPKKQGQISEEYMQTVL
Chain of Androgen receptor (Homo sapiens) (P10275 whole entry, looked up): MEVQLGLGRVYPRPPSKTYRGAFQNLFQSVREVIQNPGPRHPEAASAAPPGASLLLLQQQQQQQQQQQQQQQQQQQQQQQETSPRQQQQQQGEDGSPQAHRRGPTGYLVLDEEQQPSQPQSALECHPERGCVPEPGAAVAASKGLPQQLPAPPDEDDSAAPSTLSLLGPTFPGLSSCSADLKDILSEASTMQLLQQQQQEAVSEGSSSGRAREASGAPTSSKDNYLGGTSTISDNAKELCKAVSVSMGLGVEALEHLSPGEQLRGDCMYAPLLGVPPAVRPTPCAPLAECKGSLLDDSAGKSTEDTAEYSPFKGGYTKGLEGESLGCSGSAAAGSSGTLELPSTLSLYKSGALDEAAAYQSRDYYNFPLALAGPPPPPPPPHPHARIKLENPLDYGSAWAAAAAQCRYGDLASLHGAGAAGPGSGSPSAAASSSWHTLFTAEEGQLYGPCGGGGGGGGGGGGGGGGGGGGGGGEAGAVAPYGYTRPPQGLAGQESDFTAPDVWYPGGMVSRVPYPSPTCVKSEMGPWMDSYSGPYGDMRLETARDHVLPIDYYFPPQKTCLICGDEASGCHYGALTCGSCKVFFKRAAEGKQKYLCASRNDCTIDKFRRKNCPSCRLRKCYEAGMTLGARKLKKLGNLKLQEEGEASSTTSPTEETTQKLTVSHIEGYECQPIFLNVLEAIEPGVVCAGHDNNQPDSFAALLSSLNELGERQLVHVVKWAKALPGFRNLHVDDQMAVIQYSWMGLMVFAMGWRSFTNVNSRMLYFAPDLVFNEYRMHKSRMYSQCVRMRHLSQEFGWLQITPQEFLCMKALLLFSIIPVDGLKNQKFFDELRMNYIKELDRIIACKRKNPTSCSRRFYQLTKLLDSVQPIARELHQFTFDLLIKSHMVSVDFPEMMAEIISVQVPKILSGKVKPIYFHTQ
Chain of Estrogen receptor (Homo sapiens) (P03372 whole entry, looked up): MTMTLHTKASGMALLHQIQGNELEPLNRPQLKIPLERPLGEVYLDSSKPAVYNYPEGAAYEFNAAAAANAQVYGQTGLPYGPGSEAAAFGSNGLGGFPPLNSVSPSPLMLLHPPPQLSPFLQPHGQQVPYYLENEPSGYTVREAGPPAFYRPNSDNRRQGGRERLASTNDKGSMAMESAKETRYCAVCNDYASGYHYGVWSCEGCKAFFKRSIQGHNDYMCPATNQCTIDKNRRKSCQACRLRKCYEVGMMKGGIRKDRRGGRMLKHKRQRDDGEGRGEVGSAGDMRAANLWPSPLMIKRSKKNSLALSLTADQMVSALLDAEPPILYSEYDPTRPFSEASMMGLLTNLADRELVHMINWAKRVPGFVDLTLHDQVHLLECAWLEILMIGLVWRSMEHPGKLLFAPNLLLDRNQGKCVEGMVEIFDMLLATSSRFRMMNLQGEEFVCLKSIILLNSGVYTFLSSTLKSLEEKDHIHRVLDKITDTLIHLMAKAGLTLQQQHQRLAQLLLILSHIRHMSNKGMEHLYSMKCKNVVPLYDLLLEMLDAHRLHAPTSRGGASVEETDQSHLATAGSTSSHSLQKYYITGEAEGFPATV
Chain of Estrogen receptor beta (Homo sapiens) (Q92731 whole entry, looked up, the tested form may be a part): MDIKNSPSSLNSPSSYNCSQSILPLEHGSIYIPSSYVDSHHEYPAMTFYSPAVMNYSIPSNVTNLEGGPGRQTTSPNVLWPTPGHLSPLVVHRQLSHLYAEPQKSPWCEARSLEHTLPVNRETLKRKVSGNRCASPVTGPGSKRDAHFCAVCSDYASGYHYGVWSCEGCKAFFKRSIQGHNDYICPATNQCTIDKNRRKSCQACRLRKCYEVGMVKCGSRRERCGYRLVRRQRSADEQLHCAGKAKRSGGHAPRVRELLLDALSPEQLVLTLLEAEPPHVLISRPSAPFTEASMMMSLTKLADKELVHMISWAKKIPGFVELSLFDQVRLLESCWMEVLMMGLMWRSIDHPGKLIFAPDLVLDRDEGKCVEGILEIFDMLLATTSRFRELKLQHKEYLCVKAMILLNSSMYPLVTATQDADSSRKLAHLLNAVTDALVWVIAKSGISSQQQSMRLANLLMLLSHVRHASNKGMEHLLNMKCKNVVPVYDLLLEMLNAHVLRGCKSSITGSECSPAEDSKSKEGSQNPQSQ

As to `O=[N+]([O-])/N=C1\NCCN1Cc1ccc(Cl)nc1`, the Potency result in assay [1], in assay [2], in [3], in assay [4], in assay [6] and in [7] was “inactive” throughout. In addition, the Potency result in assay [8] and in [9] was “inactive” in each case. Further, in assay [5], the outcome was inactive.

With `COP(=S)(OC)Oc1ccc(Sc2ccc(OP(=S)(OC)OC)cc2)cc1`, the Potency in [1] is 68.6 µM (active) and inactive. The Potency result in assay [10], in [2], in [3], in [4], in assay [6] and in assay [7] was “inactive” throughout. The Potency result in [8] and in assay [9] was “inactive” in each case. Further, the outcome in assay [5] was inactive.

In the case of `Oc1ccc(Cl)cc1Cc1ccccc1`, the Potency is 13.7 µM (active) and 24.6 µM (active) in [1]; 54.5 µM (active) and 27.6 µM (active) in assay [4]; 48.6 µM (active) and 52.1 µM (active) in [6]; “inactive and 55.1 µM (active)” in [9]. In addition, the Potency entry in assay [2], in assay [3] and in assay [8] was “inactive” throughout. Further, the result in assay [5] was inactive.

On to `COP(=O)(NC(C)=O)SC` (stereo unspecified), for which the Potency in assay [1] is 27.3 µM (active) and inactive. Also, the Potency entry in assay [2], in assay [3], in assay [4] and in assay [6] was “inactive” throughout.

As for `COP(=S)(OC)SCn1nnc2ccccc2c1=O`, the Potency in assay [1] is 30 µM (active) and inactive. For the same molecule, the Potency entry in [10], in [3], in assay [6], in assay [7], in assay [8] and in assay [9] was “inactive” throughout. Also, in [5], the result was inactive.

As to `OC(c1ccc(Cl)cc1)(c1cncnc1)c1ccccc1Cl` (stereo unspecified), the Potency result in [1], in [10] and in assay [7] was “inactive” in each case. The Potency in assay [2] was 24.3 µM (active); in [3], 24.8 µM (active) and inactive; in assay [4] it was 49.4 µM (active); in assay [6], 62.2 µM (active) and inactive.

For the molecule `CCCCSP(=O)(SCCCC)SCCCC`, the Potency entry in assay [1], in assay [10], in assay [2], in assay [3], in [4] and in [6] was “inactive” in each case. Moreover, the Potency entry in assay [8] was “inactive”.

In the case of `CN(C)c1ccccc1`, the Potency entry in assay [1], in [10], in [2], in assay [3], in [4] and in assay [6] was “inactive” throughout. In addition, the Potency result in [8] and in assay [9] was “inactive” each time.

On to `CCOP(=O)(OCC)OCC`, for which the Potency entry in assay [1], in assay [10], in [2], in [3], in assay [4] and in assay [6] was “inactive” each time. Further, the Potency result in assay [8] and in assay [9] was “inactive” in each case.

As to `Cc1ccc(N=CN(C)C=Nc2ccc(C)cc2C)c(C)c1`, the Potency was 54.7 µM (active) and inactive in [1]; 54.7 µM (active) and 30.6 µM (active) and inactive in [4]. In addition, the Potency entry in assay [10], in [2], in [3], in assay [6], in [7] and in [8] was “inactive” throughout. Besides, the Potency result in [9] is “inactive”.

Take `CC(C)Nc1nc(Cl)nc(NC(C)C)n1`: the Potency in [1] was 768 nM (active). For the same molecule, the Potency entry in assay [10], in assay [2], in [3], in assay [4], in assay [6] and in assay [7] was “inactive” throughout. Also, the Potency entry in assay [8] and in assay [9] was “inactive” throughout.

Take `CC(C)=CC1C(C(=O)OCc2cccc(Oc3ccccc3)c2)C1(C)C` (stereo unspecified): the Potency entry in assay [1], in assay [10], in assay [2], in assay [3], in assay [4] and in assay [6] was “inactive” each time. The Potency entry in [7], in [8] and in [9] was “inactive” throughout.

Turning to `S=c1[nH]c2ccccc2[nH]1`, the Potency result in assay [1], in assay [2], in [3], in [4], in assay [6] and in [8] was “inactive” throughout. The Potency entry in assay [9] is “inactive”. The outcome in assay [5] was inactive.

For the molecule `c1ccc2c(c1)Nc1ccccc1S2`, the Potency result in assay [1], in [10], in [2], in assay [3], in assay [4] and in [6] was “inactive” each time. Besides, the Potency entry in [7] was “inactive”.

Consider `COc1ccc(C=O)cc1OC`, for which, in assay [1], the Potency was 24600 nM (active). Further, the Potency result in [10], in assay [2], in assay [3], in assay [4], in assay [6] and in [7] was “inactive” in each case.

In the case of `CC(C)COC(=O)c1ccccc1C(=O)OCC(C)C`, the Potency result in assay [1], in assay [2], in [3], in assay [4], in [6] and in [7] was “inactive” in each case. The Potency result in [8] and in assay [9] was “inactive” throughout.

On to `ClC(Cl)(Cl)Br`, for which the Potency result in [1], in assay [3], in [4], in assay [6], in [8] and in assay [9] was “inactive” throughout. Further, the activity, negative = inhibition in assay [2] was -1.76% [at 19 µM] (inactive).

As for `CC(C)(O)C#N`, the Potency entry in assay [1], in [2], in assay [3], in assay [4], in assay [6] and in assay [8] was “inactive” throughout. In addition, in assay [9], the Potency result was “inactive”.

For `N#Cc1c(Cl)c(Cl)c(Cl)c(C#N)c1Cl`, the Potency in [1] is 300 nM (active); in assay [2], 3.78 µM (active); in assay [3], 16.9 µM (active) and 24.3 µM (active); in assay [4], 8.47 µM (active) and 19.3 µM (active); in assay [6], 9.5 µM (active) and 15.4 µM (active). The Potency result in assay [7] and in [8] was “inactive” in each case.

As to `CCN(CC)C(=O)C(C)Oc1cccc2ccccc12` (stereo unspecified), the Potency entry in assay [1], in [2], in assay [3], in assay [4], in assay [6] and in [7] was “inactive” throughout. The Potency entry in assay [8] and in assay [9] was “inactive” in each case.

As to `CC1(C)C(C(=O)OC(C#N)c2cccc(Oc3ccccc3)c2)C1(C)C` (stereo unspecified), the values for the Potency in assay [1], in assay [2] and in [9] were 13800 nM (active), 48.9 µM (active) and 61.6 µM (active), respectively. In addition, the Potency entry in [3], in assay [4], in assay [6], in [7] and in [8] was “inactive” each time.

Regarding `CCC1(c2ccc(N)cc2)CCC(=O)NC1=O` (stereo unspecified), the Potency entry in assay [1], in assay [3], in assay [4], in [6] and in assay [7] was “inactive” throughout. In addition, the outcome in assay [5] was inactive.

For the molecule `O=C(O)CF`, the Potency result in assay [1], in assay [2], in [3], in assay [4], in [6] and in [7] was “inactive” in each case. Further, the Potency result in assay [8] and in assay [9] was “inactive” throughout.

`CN(C)P(=O)(N(C)C)N(C)C`: the Potency result in assay [1], in assay [2], in assay [3], in assay [4], in [6] and in assay [7] was “inactive” throughout. Moreover, the Potency result in [8] and in [9] was “inactive” in each case.
